The text below walks through data of PubChem BioAssay (NCATS).

Assay [1] concerns the target Estrogen receptor (Homo sapiens) (UniProt P03372). Briefly: qHTS assay for small molecule antagonists of estrogen receptor alpha signaling (AID 588513; active = well fitted curve in the direction sought with a large enough effect in the signal ratio, with a control signal flat, not every such curve was filed as active; the % refers to the signal ratio; also: % is scaled to controls: 0 for no effect and ±100 for the full control effect). In a few lines:
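Fluorescence from CCF4 substrate after 2 h at room temperature gave reporter activity; cells had been exposed to compound and 0.5nM 17-beta-estradiol for 18 h at 37 C. Hill-equation fitting yielded IC50 and maximal response.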

In assay [2] the target is Peroxisome proliferator-activated receptor delta (Homo sapiens) (UniProt Q03181). As to the kind of experiment: qHTS assay for small molecule agonists of peroxisome proliferator-activated receptor delta signaling (AID 588534).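 Also: 0% = DMSO basal wells and 100% = positive control agonist at 10 µM.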 The essentials:
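Cells carrying a PPAR-delta beta-lactamase reporter were treated with compounds for 18 h at 37 °C in agonist mode. CCF4 fluorescence was read after 2 h; EC50 and efficacy from Hill fits.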

A short description of assay [3]: qHTS assay for small molecule antagonists of peroxisome proliferator-activated receptor delta signaling (AID 588535; active = well fitted inhibition curve with a large enough effect in the signal ratio, with a control signal flat, not every such curve was filed as active; the % refers to the signal ratio; also: potency is read from the fitted curve at half-maximal effect;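 as to max response: cells co-treated with a PPAR-delta agonist as stimulator during compound exposure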). The settings on record: HEK293T PPARd-UAS-bla, beta-lactamase FRET ratio, 18 h; 460 nm channel. In a few lines:
(§1)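 Antagonist-mode beta-lactamase reporter (GeneBLAzer PPAR-delta-UAS-bla) in HEK293T cells, 2% charcoal/dextran FBS, 4000 cells/well. Compound titrations, 18 h at 37 C; CCF4 ratio read, IC50 and efficacy from Hill fits.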

Assay [4] has as its target Peroxisome proliferator-activated receptor delta (Homo sapiens) (UniProt Q03181). The assay is described as above. In a few lines:
as §1

Assay [5] concerns the target Peroxisome proliferator-activated receptor gamma (Homo sapiens) (UniProt P37231). Briefly: qHTS assay for small molecule agonists of peroxisome proliferator-activated receptor gamma signaling (AID 588536; active = well fitted curve in the direction sought with a large enough effect in the signal ratio, with a control signal flat, not every such curve was filed as active; the % refers to the signal ratio;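 also: 0% = DMSO basal wells and 100% = rosiglitazone at 2 µM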). In a few lines: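 HEK293 UAS-bla reporter line, 1% charcoal/dextran FBS; titration, 16 h, 37 C; CCF4 loading 2 h RT; fluorescence 460/530 nm. Normalized to rosiglitazone 2 uM = 100%, DMSO = 0%.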

Assay [6] has as its target Vitamin D3 receptor (Homo sapiens) (UniProt P11473). As to the kind of experiment: qHTS assay for small molecule antagonists of vitamin D receptor signaling (AID 588541).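 Also: receptor activated by calcitriol during compound treatment; series mostly up to about 77 µM; % is scaled to controls: 0 for no effect and ±100 for the full control effect.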 In a few lines: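 VDR-UAS-bla HEK293T cells in 2% charcoal-stripped FBS were stimulated with 1-alpha,25-dihydroxyvitamin D3 (3 nM final) plus compound for 16 h at 37 C. The beta-lactamase CCF4 readout was normalized to 50 nM agonist and DMSO, and Hill fits gave IC50.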

The target is the same in assay [7]. Briefly: qHTS assay for small molecule agonists of vitamin D receptor signaling (AID 588543).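 Also: 0% = DMSO basal and 100% = reference agonist control.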 The essentials:
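Reporter cells (HEK293T, VDR-UAS-bla) were seeded in medium with 2% charcoal-stripped serum and incubated 5 h, then compounds in concentration series were added for 16 h at 37 °C. Stimulation was scaled between DMSO basal and 50 nM 1α,25-dihydroxyvitamin D3.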

Assay [8] can be described thus: qHTS assay for small molecule agonists of retinoid X receptor alpha signaling (AID 588544).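 As to activation: 0% = DMSO basal wells and 100% = reference agonist.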 As to conditions: HEK293T RXRa-UAS-bla, beta-lactamase reporter, 18 h; 530 nm emission.
Assay [9] deals with Retinoic acid receptor RXR-alpha (Homo sapiens) (UniProt P19793). Described as above.
The target in assay [10] is Estrogen receptor (Homo sapiens) (UniProt P03372). As to the kind of experiment: qHTS assay for small molecule agonists of estrogen receptor alpha signaling (AID 588514).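 Also: 0% = vehicle only and 100% = reference agonist; nearly all actives have a fitted effect of over 70% in size.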 In a few lines: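 ER-alpha-UAS-bla GripTite HEK293 cells, 5000/well in 2% charcoal/dextran-stripped FBS medium, treated with compound titrations 18 h at 37 C. CCF4 beta-lactamase read by fluorescence after 2 h RT; normalised to 20 nM 17-beta-estradiol (100%) and DMSO (0%), Hill fit for EC50 and efficacy.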

The target of assay [11] is Bile acid receptor (Homo sapiens) (UniProt Q96RI1). Briefly: qHTS assay for small molecule agonists of farnesoid X receptor signaling (AID 588527).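 Also: series mostly up to about 77 µM; 0% = vehicle basal and 100% = reference agonist.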 As to conditions: HEK293T FXR-UAS-bla, beta-lactamase ratio, 16 h; stronger effect = higher value. The essentials:
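Quantitative HTS used FXR-UAS-bla HEK293T cells with 16 h compound incubation at 37 C. EC50 values came from concentration-response curves normalized to chenodeoxycholic acid.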

Assay [12] addresses Glucocorticoid receptor (Homo sapiens) (UniProt P04150). Briefly: qHTS assay for small molecule agonists of glucocorticoid receptor signaling (AID 588532; active = well fitted curve in the direction sought with a large enough effect in the signal ratio, with a control signal flat; the % refers to the signal ratio;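 also: 100% = dexamethasone at 0.1 µM and 0% = DMSO only wells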). As to conditions: HeLa MMTV-bla, beta-lactamase ratio, agonist, 18 h; stronger effect = higher value; percent of dexamethasone control, DMSO zero. In a few lines:
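HeLa GRE-bla reporter cells; 18 h compound exposure at 37 C; 2 h CCF4 loading at room temperature; fluorescence at 460 and 530 nm; EC50 by Hill equation.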

Assay [13] has the same target. As to the kind of experiment: qHTS assay for small molecule antagonists of glucocorticoid receptor signaling (AID 588533; active = well fitted inhibition curve with a large enough effect in the signal ratio, with a control signal flat, not every such curve was filed as active; the % refers to the signal ratio; also: % is scaled to controls: 0 for no effect and ±100 for the full control effect). In a few lines: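 Antagonist-mode qHTS: compound titrations added to GRE-bla HeLa cells, then dexamethasone 2 nM final; 18 h, 37 C. CCF4 FRET fluorescence normalized to dexamethasone and DMSO; IC50 from Hill fit.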
The target in assay [14] is Bile acid receptor (Homo sapiens) (UniProt Q96RI1). Briefly: qHTS assay for small molecule antagonists of farnesoid X receptor signaling (AID 588526). Also: % is scaled to controls: 0 for no effect and ±100 for the full control effect. In a few lines:
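Antagonist mode: titrated compounds tested against chenodeoxycholic acid stimulation (normalized to 50 uM CDCA and DMSO) in GeneBLAzer HEK293T cells for 16 h. Beta-lactamase read by CCF4 fluorescence; IC50 from Hill fits.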

The nature of assay [15]: qHTS for Inhibitors of ATXN expression: Validation of Cytotoxic Assay (AID 588349; active = well fitted curve in the direction sought with a large enough effect; an effect the other way counts as inactive or inconclusive; also: % is scaled to controls: 0 for no effect and ±100 for the full control effect). The essentials: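 HEK293 cells treated with titrated compound for 72 hr at 37 degrees C; viability read as intracellular ATP by CellTiter Glo luminescence.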
Assay [16] can be described thus: qHTS for Inhibitors of ATXN expression: Validation (AID 588378; active = well fitted curve in the direction sought with a large enough effect; an effect the other way counts as inactive or inconclusive; also: series mostly up to about 57 µM; % is scaled to controls: 0 for no effect and ±100 for the full control effect; nearly all actives have a fitted effect of over 75% in size). In a few lines: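 Compounds were pinned onto attached HEK293 cells carrying an ATXN2-firefly luciferase construct and incubated 24 hrs at 37 degrees C. Each well then received a fluorescent viability reagent followed by luciferase substrate for end-point luminescence.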
The target in assay [17] is DNA dC->dU-editing enzyme APOBEC-3G (Homo sapiens) (UniProt Q9HC16). Briefly: qHTS for inhibitors of Vif-A3G interactions: Validation (AID 588379; active = well fitted curve in the direction sought with a large enough effect; an effect the other way counts as inactive or inconclusive; also: 0% is about no effect). In a few lines:
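HeLa cells stably expressing Vif and A3G-eYFP, 700 cells/well, incubated overnight at 37 deg C, then exposed to compound overnight at 37 deg C. Inhibition of Vif-mediated degradation read as increased yellow fluorescence (Ex 488/Em 500-530) by laser-scanning cytometry.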

Assay [18] has as its target Peroxisome proliferator-activated receptor gamma (Homo sapiens) (UniProt P37231). As to the kind of experiment: qHTS assay for small molecule antagonists of peroxisome proliferator-activated receptor gamma signaling (AID 588537; active = well fitted inhibition curve with a large enough effect in the signal ratio, with a control signal flat, not every such curve was filed as active; the % refers to the signal ratio;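 also: reporter cells co-stimulated with 50 nM rosiglitazone agonist during compound treatment; % of control where 0% means no effect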). In a few lines:
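PPARγ-UAS-bla HEK293 cells (3000/well) in 1% charcoal/dextran-stripped FBS are treated with compound, then stimulated with 50 nM rosiglitazone for 16 h at 37 °C. Read-out is CCF4 β-lactamase fluorescence after 2 h at RT. IC50 comes from Hill fits normalised to rosiglitazone and DMSO.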

The structures appear in SMILES notation. “And” between values parts separate entries of the source, which are not always exact repeats. Equal values may be shown once. Inconclusive results are not listed. The source made the active and inactive calls. Unless noted, calls follow the shape of the full dose curve.

Chain of Peroxisome proliferator-activated receptor gamma (Homo sapiens) (P37231 whole entry, looked up): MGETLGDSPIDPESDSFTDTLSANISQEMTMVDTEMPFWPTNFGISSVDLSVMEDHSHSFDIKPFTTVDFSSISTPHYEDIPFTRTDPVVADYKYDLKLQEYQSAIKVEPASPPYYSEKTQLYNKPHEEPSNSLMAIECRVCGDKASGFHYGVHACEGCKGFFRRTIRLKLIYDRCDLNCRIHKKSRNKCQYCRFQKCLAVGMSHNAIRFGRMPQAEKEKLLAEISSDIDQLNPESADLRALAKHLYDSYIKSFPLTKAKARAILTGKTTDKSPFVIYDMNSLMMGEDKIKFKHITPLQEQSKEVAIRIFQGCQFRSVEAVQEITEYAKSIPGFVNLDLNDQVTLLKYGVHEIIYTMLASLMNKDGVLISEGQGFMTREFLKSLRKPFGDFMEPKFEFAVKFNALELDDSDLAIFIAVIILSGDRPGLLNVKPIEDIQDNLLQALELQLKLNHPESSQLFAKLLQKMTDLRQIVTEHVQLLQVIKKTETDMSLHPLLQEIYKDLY
Chain of Glucocorticoid receptor (Homo sapiens) (P04150 whole entry, looked up): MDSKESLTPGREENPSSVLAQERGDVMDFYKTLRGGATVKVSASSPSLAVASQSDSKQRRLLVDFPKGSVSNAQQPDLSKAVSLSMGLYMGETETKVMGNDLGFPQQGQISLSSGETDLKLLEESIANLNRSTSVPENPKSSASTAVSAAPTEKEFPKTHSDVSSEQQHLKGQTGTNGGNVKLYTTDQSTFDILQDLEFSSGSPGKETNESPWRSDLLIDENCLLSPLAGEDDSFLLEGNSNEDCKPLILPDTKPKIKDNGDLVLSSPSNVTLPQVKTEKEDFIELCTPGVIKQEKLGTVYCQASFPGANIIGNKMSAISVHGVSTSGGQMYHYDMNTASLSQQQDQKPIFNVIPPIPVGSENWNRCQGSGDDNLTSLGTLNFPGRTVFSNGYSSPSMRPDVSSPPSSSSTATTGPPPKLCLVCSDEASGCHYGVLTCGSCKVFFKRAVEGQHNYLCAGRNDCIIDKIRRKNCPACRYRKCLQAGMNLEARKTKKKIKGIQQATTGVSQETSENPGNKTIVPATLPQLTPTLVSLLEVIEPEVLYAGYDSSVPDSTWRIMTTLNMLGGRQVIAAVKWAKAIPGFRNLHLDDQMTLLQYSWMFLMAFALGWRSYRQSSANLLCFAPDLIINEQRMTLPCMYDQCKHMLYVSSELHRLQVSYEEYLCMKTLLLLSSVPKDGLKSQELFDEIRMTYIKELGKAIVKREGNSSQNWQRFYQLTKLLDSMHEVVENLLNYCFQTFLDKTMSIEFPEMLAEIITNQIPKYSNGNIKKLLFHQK
Chain of Bile acid receptor (Homo sapiens) (Q96RI1 whole entry, looked up): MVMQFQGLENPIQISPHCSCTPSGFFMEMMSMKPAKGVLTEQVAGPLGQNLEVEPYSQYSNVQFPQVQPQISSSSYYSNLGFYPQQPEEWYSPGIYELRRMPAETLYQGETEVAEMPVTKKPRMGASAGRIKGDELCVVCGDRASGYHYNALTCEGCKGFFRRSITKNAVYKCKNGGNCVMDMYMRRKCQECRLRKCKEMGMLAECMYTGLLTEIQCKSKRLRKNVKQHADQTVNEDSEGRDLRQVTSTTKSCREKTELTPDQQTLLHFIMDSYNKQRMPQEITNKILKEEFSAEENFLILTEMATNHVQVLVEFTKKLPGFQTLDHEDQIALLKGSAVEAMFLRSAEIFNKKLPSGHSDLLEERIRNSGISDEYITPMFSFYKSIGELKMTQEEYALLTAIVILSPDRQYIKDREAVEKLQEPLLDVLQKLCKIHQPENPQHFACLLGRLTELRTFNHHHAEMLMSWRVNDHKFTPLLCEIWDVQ
Chain of Estrogen receptor (Homo sapiens) (P03372 whole entry, looked up): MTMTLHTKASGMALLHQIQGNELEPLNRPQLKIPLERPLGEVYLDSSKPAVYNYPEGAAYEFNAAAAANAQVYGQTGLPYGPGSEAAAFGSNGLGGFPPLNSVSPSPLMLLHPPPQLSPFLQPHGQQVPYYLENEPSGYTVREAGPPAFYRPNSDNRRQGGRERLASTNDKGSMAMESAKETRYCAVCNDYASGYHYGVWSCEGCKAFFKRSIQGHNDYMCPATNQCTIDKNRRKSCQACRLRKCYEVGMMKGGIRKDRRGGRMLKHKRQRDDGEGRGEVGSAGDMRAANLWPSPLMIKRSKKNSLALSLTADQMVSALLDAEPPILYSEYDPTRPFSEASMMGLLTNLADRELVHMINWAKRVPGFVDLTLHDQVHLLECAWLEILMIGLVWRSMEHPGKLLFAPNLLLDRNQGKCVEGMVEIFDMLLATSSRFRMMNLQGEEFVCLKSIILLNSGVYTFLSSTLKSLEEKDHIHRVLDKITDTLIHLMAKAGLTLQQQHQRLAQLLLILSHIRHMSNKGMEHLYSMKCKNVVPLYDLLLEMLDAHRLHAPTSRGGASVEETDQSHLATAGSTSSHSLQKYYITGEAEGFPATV
Chain of Retinoic acid receptor RXR-alpha (Homo sapiens) (P19793 whole entry, looked up): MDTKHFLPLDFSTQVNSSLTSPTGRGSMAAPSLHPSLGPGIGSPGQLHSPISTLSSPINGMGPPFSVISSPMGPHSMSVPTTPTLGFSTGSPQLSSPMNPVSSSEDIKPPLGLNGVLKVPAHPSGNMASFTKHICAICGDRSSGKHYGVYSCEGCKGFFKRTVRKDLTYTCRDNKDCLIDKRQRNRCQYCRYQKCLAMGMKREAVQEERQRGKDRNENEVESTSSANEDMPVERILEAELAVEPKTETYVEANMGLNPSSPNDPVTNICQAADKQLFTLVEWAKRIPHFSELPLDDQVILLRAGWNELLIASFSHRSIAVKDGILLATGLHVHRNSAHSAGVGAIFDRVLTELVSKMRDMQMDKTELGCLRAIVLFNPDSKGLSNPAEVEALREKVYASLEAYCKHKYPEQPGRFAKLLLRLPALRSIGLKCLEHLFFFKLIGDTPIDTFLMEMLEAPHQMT
Chain of Vitamin D3 receptor (Homo sapiens) (P11473 whole entry, looked up): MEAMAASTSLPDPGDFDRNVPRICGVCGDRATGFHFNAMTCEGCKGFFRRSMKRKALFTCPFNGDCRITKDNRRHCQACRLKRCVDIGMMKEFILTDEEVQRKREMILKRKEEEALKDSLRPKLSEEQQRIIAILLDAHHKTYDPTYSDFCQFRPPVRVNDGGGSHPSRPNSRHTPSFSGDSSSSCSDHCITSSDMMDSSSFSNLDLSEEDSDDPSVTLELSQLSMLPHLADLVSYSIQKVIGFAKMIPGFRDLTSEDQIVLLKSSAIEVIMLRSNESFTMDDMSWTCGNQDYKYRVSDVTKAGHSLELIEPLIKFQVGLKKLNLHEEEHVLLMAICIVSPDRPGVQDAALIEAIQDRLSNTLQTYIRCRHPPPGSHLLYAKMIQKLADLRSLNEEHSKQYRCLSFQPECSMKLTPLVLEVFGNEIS
Chain of Peroxisome proliferator-activated receptor delta (Homo sapiens) (Q03181 whole entry, looked up): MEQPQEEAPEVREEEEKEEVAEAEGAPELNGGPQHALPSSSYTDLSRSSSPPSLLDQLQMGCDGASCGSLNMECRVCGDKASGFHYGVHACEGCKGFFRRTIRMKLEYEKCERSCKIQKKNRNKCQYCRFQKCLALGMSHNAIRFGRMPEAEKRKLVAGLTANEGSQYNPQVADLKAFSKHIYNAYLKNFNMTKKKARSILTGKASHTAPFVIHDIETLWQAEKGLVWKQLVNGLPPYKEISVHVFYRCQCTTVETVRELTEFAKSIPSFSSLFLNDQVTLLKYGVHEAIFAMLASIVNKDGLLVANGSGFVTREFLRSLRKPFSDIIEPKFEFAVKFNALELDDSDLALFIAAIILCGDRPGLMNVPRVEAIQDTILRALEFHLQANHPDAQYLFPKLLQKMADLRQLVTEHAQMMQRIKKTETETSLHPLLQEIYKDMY
Chain of DNA dC->dU-editing enzyme APOBEC-3G (Homo sapiens) (Q9HC16 whole entry, looked up): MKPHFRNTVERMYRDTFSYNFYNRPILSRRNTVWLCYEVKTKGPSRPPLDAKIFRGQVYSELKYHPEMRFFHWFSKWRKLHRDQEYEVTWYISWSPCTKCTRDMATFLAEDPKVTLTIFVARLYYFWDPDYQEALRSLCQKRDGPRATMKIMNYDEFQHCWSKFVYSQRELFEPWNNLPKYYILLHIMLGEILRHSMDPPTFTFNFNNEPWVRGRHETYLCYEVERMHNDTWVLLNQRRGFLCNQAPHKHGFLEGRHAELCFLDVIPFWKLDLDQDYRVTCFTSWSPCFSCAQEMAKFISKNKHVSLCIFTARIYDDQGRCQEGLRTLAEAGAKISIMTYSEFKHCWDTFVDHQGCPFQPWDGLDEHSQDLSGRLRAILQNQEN

As to `CCCCCCCCC(=O)NCc1ccc(O)c(OC)c1`, the Potency entry in assay [1] and in assay [4] was “inactive” throughout. Further, the outcome in assay [2], in assay [5], in assay [6], in assay [7] and in assay [9] was inactive. In addition, the max response in [3] was 11.4%; in assay [8], 2.94%.

For `CN(C)C(=S)SSC(=S)N(C)C`, the Potency entry in assay [1], in assay [10], in [13] and in assay [4] was “inactive” throughout. For the same compound, the activation is 3.15% (inactive) in [11]; 0.667% (inactive) and -2.28% (inactive) in assay [12]. For the same compound, the result in assay [2] and in assay [7] was inactive. The max response in assay [3] was determined as 11.3%.

As for `CNC(=O)Oc1cccc2ccccc12`, the Potency result in assay [1], in assay [10], in [14] and in assay [4] was “inactive” each time. For the same compound, in [11], the activation is -1.5% (inactive). The result in assay [2], in assay [6], in assay [7] and in [9] was inactive. Besides, the max response in [3] was 25.4%; in assay [8], -5.93% and -0.426%.

Take `NC(=O)CN1CCCC1=O`: in [15], the compound was classed as inactive. Also, the Potency result in assay [16] is “inactive”.

For the compound `CC[n+]1c(-c2ccccc2)c2cc(N)ccc2c2ccc(N)cc21`, in assay [10], the Potency result is “inactive”. For the same compound, the activation in assay [11] was 9.69% (inactive). In addition, the compound was classed as inactive in assay [2] and in assay [7]. For the same compound, the max response in assay [3] is -102%. In assay [4], the Potency is 31.6 µM (active).

Consider `O=C(O)c1nn(Cc2ccc(Cl)cc2Cl)c2ccccc12`, for which the result in [15] and in [17] was inactive. The Potency result in assay [16] was “inactive”.

Take `Oc1c(Br)cc(Br)cc1Br`: the Potency result in [1], in assay [10], in [4] and in assay [18] was “inactive” in each case. For the same compound, the compound was called inactive in assay [2], in [5] and in assay [9]. Further, the max response was 18.5% in assay [3] and -20.6% in assay [8].

For the compound `Cc1ccc(N=CN(C)C=Nc2ccc(C)cc2C)c(C)c1`, the Potency result in [10] and in assay [13] was “inactive” throughout. Besides, in assay [12], the activation was 6.83% (inactive). Besides, in [7], the result was inactive.

For `NS(=O)(=O)c1cc2c(cc1Cl)NCNS2(=O)=O`, in assay [11], the activation was -0.539% (inactive) and 0.498% (inactive).

For the compound `CN(C)C(=S)SC(=S)N(C)C`, the activation in assay [11] is 1.4% (inactive). Besides, in assay [2], the compound was classed as inactive.
